Source: PubChem BioAssay (NCATS)
Records with an inconclusive call do not appear. Entries that show only a call come without a potency. Active and inactive are the calls of the source. The call rests on the fitted dose curve; in most records, active means well fitted inhibition curve with a large enough effect; inconclusive means small, poorly fitted or top-dose-only effect; inactive means no such curve, though single readings can be large or run the other way.

Assay: Primary qHTS for small molecule stabilizers of the endoplasmic reticulum resident proteome: Secreted ER Calcium Modulated Protein (SERCaMP) assay (AID 1508630)
Settings: SH-SY5Y GLuc-SERCaMP (Gaussia luciferase released on ER calcium loss) secretion, thapsigargin, luminescence; series mostly up to 38.4 µM
Text: Assay Provider: Brandon K. Harvey Ph.D.
National Institute on Drug Abuse, National Institutes of Health, Baltimore, MD
Endoplasmic reticulum (ER) dysregulation is associated with human pathologies including neurodegenerative, cardiovascular, muscular, and diabetic conditions. Maintenance of ER calcium is critical for functions of the ER and its depletion can lead to loss of ER resident proteins, in a process termed exodosis. Therapeutic compounds capable of attenuating the redistribution of ER proteins under pathological conditions may slow or stop disease progression. To identify such compounds, we performed a quantitative high-throughput screen (qHTS) using the SERCaMP assay, which monitors secretion of ER resident proteins triggered by calcium depletion.
SERCaMP was initially developed as a reporter of ER calcium homeostasis using a Gaussia luciferase with a modified signal peptide and carboxy-terminus (GLuc-SERCaMP), modifications that confer secretion of the reporter in response to ER calcium depletion (Henderson et al., 2014). The assay was used to screen 9,501 compounds, including a collection of drugs approved by the FDA (US), EMA (EU), NHI (Japan), and HC (Canada) regulatory agencies (Huang et al., 2011). Since the SERCaMP reporter reflects the exodosis phenomenon (Trychta et al., 2018a), compounds identified in the screen have the potential to prevent exodosis by different mechanisms such as stabilizing ER calcium or augmenting ERS retrieval.
1. Henderson, M.J., Wires, E.S., Trychta, K.A., Richie, C.T., and Harvey, B.K. (2014). SERCaMP: a carboxy-terminal protein modification that enables monitoring of ER calcium homeostasis. Mol Biol Cell 25, 2828-2839.
2. Huang, R., Southall, N., Wang, Y., Yasgar, A., Shinn, P., Jadhav, A., Nguyen, D.T., and Austin, C.P. (2011). The NCGC pharmaceutical collection: a comprehensive resource of clinically approved drugs enabling repurposing and chemical genomics. Sci Transl Med 3, 80ps16.
3. Trychta, K.A., Back, S., Henderson, M.J., and Harvey, B.K. (2018a). KDEL Receptors Are Differentially Regulated to Maintain the ER Proteome under Calcium Deficiency. Cell Rep 25, 1829-1840 e1826.
SEQUENCE No. (1, 2, 3, etc.); […] (e.g., Cells, Incubation, Reagent, etc.); VALUE and DESCRIPTION.
1; Reagent; 5 uL; 1000 SH-SY5Y cells per wells
3; Compound; 23 nL; Control inhibitor / compound library
5; Reagent; 100 nM; Thapsigargin
7; Reagent; 1 uL; 0.5x coelenterazine
8; Detection; Luminescence; ViewLux imaging system
NOTES (numbers refer to sequence above)
1; SH-SY5Y human neuroblastoma cells stably expressing GLuc-SERCaMP (SH-SY5Y-GLuc-ASARTDL) cells were seeded in 1,536 well white tissue culture treated plates (Corning, Cat# 7464) in DMEM-high glucose-sodium pyruvate (ThermoFisher Scientific, Cat #10569) supplemented with 10% bovine growth serum (Hyclone), 10 U/ml penicillin (Gibco), 10 ug/ml streptomycin (Gibco), and 20 mM HEPES.
2; Assay plates were incubated for 5 hour at 37C in a humidified incubator containing 5% CO2.
3; qHTS libraries (23 nl, final concentrations of 1.53 uM, 7.67 uM, 38.3 uM) or controls (neutral control: DMSO, positive control: dantrolene) were added using a Kalypsis pin-tool Robotic System equipped with 1536 pinheads.
4; Cells were then incubated for 16 hours at 37C, 5% CO2.
5; Thapsigargin was added at 100 nM to deplete ER calcium stores.
6; Cells were incubated for 4 hour (37 °C, 5% CO2)
7; Gaussia luciferase in the medium was measured by adding 1 ul of 0.5x coelenterazine (final concentration 0.07x) prepared in Gaussia Luciferase Glow Assay Buffer (Pierce), without addition of the Cell Lysis Buffer Reagent.
8; Luminescence was measured using a ViewLux […] CCD imaging system (Perkin Elmer) equipped with clear filters. […] The same controls were also used for the calculation of the Z' factor, a measure of assay quality control, as previously described (Zhang et al., 1999). […]
Potency means the concentration at half of the fitted maximal effect.

Row | SMILES | Potency | activity change, negative = inhibition
1 | CC1(C)O[C@@H]2C[C@H]3[C@@H]4C[C@H](F)C5=CC(=O)CC[C@]5(C)[C@H]4[C@@H](O)C[C@]3(C)[C@]2(C(=O)CO)O1 | inactive | –
2 | Oc1cc(O)c2c(c1)O[C@H](c1ccc(O)c(O)c1)[C@H](O)C2 | inactive | –
3 | CC(C)(C)NC(=O)[C@@H]1CN(Cc2cccnc2)CCN1C[C@@H](O)C[C@@H](Cc1ccccc1)C(=O)N[C@H]1c2ccccc2C[C@H]1O | inactive | –
4 | NC(=O)C(=O)N/N=C/c1ccc([N+](=O)[O-])o1 | inactive | –
5 | CCOc1ccc2nc3cc(N)ccc3c(N)c2c1 | inactive | –
6 | CC(C)(C)CC(C)(C)c1ccc(OCCOCC[N+](C)(C)Cc2ccccc2)cc1 | inactive | –
7 | c1ccc(OCc2ccc(CCCN3CCOCC3)cc2)cc1 | inactive | –
8 | CCCCCCCCCCCCCCCC[N+](C)(C)CCN(Cc1ccc(OC)cc1)c1ncccn1 | inactive | –
9 | COc1cc(C(=S)N2CCOCC2)cc(OC)c1OC | inactive | –
10 | NC[C@H]1O[C@H](O[C@H]2[C@H](O[C@@H]3O[C@H](CO)[C@@H](O)[C@H]3O)C(O)[C@H](N)C[C@@H]2N)[C@H](N)[C@@H](O)[C@@H]1O (stereo not given in full) | – | -22.5% [at 7.35 µM] (inactive)
11 | N[C@H](CO)C(=O)O | inactive | –
12 | NC(=NCCCCCCN=C(N)/N=C(\N)Nc1ccc(Cl)cc1)/N=C(\N)Nc1ccc(Cl)cc1 | inactive | –
13 | CC(=O)N/N=C/c1ccc([N+](=O)[O-])o1 | inactive | –
14 | CCC(=O)c1c(O)cc(O)cc1O | inactive | –
15 | C[C@@H]1C[C@H]2[C@@H]3C[C@H](F)C4=CC(=O)C(Cl)=C[C@]4(C)[C@@]3(F)[C@@H](O)C[C@]2(C)[C@@]1(O)C(=O)CO | inactive | –
16 | CCCSS/C(CCO)=C(\C)N(C=O)Cc1cnc(C)nc1N | inactive | –
17 | OC[C@H]1O[C@@H](n2cnc3c(=S)nc[nH]c32)[C@H](O)[C@@H]1O | inactive | –
18 | CNCCC=C1c2ccccc2CCc2ccccc21 | inactive | –
19 | Cc1ncc(CSSCc2cnc(C)c(O)c2CO)c(CO)c1O | inactive | –
20 | CCCCCCCCCCCCCCCC[N+](C)(C)CC | inactive | –

Row | SMILES | Potency | activity change, negative = inhibition
21 | CCCCc1nc(Cl)c(CO)n1Cc1ccc(-c2ccccc2-c2nn[nH]n2)cc1 | inactive | –
22 | CC(Cc1ccccc1)(NC(=O)CN)c1ccccc1 (stereo not given) | inactive | –
23 | CC/C(=C(/CC)c1ccc(O)cc1)c1ccc(O)cc1 | inactive | –
24 | CCOC(=O)n1ccn(C)c1=S | inactive | –
25 | O=c1c(-c2ccccc2)c1-c1ccccc1 | inactive | –
26 | COC1=CC(=O)C[C@@H](C)[C@]12Oc1c(Cl)c(OC)cc(OC)c1C2=O | inactive | –
27 | CC(=O)Nc1c(I)cc(I)c(C(=O)O)c1I | inactive | –
28 | O=C1OC2(c3ccc(O)cc3Oc3cc(O)ccc32)c2ccccc21 | inactive | –
29 | Cc1nc2n(c(=O)c1CCN1CCC(c3noc4cc(F)ccc34)CC1)CCC[C@H]2O | inactive | –
30 | COc1cc2c(cc1OC)[C@@H]1CC(=O)[C@@H](CC(C)C)CN1CC2 | inactive | –
31 | CC[C@H](C)C(=O)O[C@H]1CCC=C2C=C[C@H](C)[C@H](CC[C@@H]3C[C@@H](O)CC(=O)O3)[C@H]21 | 2000 nM (active) | –
32 | Oc1ccc(Cl)c2cccnc12 | inactive | –
33 | CC(=O)O[C@]1(C(C)=O)CC[C@H]2[C@@H]3C[C@H](C)C4=CC(=O)CC[C@]4(C)[C@H]3CC[C@@]21C | inactive | –
34 | CCCCOc1ccc(OCCCN2CCOCC2)cc1 | inactive | –
35 | CC(Cc1cccc(C(F)(F)F)c1)NCCOC(=O)c1ccccc1 (stereo not given) | inactive | –
36 | CCOC(=O)/C=C(C)/C=C/C=C(C)/C=C/c1c(C)cc(OC)c(C)c1C | inactive | –
37 | COc1cc2c(cc1O)CC[C@@H]1[C@@H]2CC[C@]2(C)[C@@H](O)CC[C@@H]12 | inactive | –
38 | CCCCCCCCCCCCCCCCOP(=O)([O-])OCC[N+](C)(C)C | inactive | –
39 | CN1CCC[C@@H]1c1cccnc1 | inactive | –
40 | CC(=O)OCC(=O)[C@@]1(O)[C@H](C)C[C@H]2[C@@H]3CCC4=CC(=O)C=C[C@]4(C)[C@@]3(F)[C@@H](O)C[C@@]21C | inactive | –
